Pf Dd2 growth – blocks in vitro growth of P. falciparum Dd2 | P. falciparum Dd2 growth, SYBR Green, 72 h | Potency, µM (doses to about 28.9 µM), inactives show top-dose activity, negative = inhibition, actives largely listed as inhibitors | 120,000 tested, 4.3% active; active = well fitted inhibition curve with a large enough effect;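 also: plate controls were DMSO vehicle for no effect and reference drug for full effect; nearly all actives have a fitted effect of over 65% in size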
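Readout: SYBR Green fluorescence, 485 nm excitation, 535 nm emission, after ~16 h lysis at 37C. Before that, Dd2-infected red cells (2.5% hematocrit) grew 72 h with compound, 29 uM top final concentration.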
Numbers without * were called inactive; [ ] = dose if it differs, or a comment. The full list was thinned out, with hits kept by preference. Potency is read from the fitted curve at half-maximal effect.

How did O=C(c1ccccn1)N1CCC(n2cc(-c3nc(-c4ccccc4)no3)nn2)CC1 do in these assays?
Pf Dd2 growth: inactive

What do the screens show for `Cc1ccc(C)c(N2CCN(C(=O)c3cnn(C(C)(C)C)c3C3CCN(C(=O)OC(C)(C)C)CC3)CC2)c1`?
Pf Dd2 growth: 8.91µM*

Results for O=C(NCc1ccc(F)cc1)c1ccc(CN2C(=O)NC3(CCOCC3)C2=O)cc1 ?
Pf Dd2 growth: 42.6%

How did Cc1cc(C)n(CC(=O)N[C@@H]2CN(Cc3ccccc3)C[C@H]2CN(C)C)c(=O)n1 do in these assays?
Pf Dd2 growth: 28.7%

Results for COc1ccccc1Nc1cc(C(=O)NC2CCCC2)c2ccccc2n1 ?
Pf Dd2 growth: 16.7%

Results for Cc1ccc(OC2(C(=O)N[C@H]3CCc4ccccc43)CCNCC2)cc1 ?
Pf Dd2 growth: 7.94µM*

How did COCC(=O)N1CCC2(CC1)Nc1ccccc1NC2=O do in these assays?
Pf Dd2 growth: -4.5%

What do the screens show for `Cc1cc(CNC(=O)[C@@H]2CCC[C@@H](NC(=O)CC(C)C)CN(C)C(=O)C2)no1`?
Pf Dd2 growth: 4.8%[44.1 µM]

What do the screens show for `Cc1ccc(-c2[nH]c3ccccc3c2SCCNC(=O)c2ccc(S(=O)(=O)N(C)C)cc2)cc1`?
Pf Dd2 growth: 8.91µM*

Results for O=C1NCN(Cc2ccc(Cl)cc2)C12CCN(Cc1ccsc1)CC2 ?
Pf Dd2 growth: 8.91µM*

How did Cc1ccccc1NC(=O)CN1C(=O)C(c2ccccc2)=NC12CCCCCC2 do in these assays?
Pf Dd2 growth: inactive

Results for CCc1ccc(NC(=O)c2ccc(F)c(S(=O)(=O)N(C)C3CCCCC3)c2)cc1 ?
Pf Dd2 growth: 11.2µM*

Results for Cn1ncc(C(=O)N2CCN(c3ccccc3)CC2)c1C1CCN(C(=O)OC(C)(C)C)CC1 ?
Pf Dd2 growth: inactive

How did Cc1nc2c(c(C)nn2-c2ccccc2)c(C)c1CCC(=O)NCCc1ccccc1 do in these assays?
Pf Dd2 growth: -23.1%

How did CC(C)(C(=O)N1Cc2cnn(Cc3ccc(F)cc3)c2C1)c1ccccc1 do in these assays?
Pf Dd2 growth: -13.4%

How did CC(=O)N1CC2(CCN(CCS(C)(=O)=O)CC2)CC1C(=O)O (stereo not drawn) do in these assays?
Pf Dd2 growth: 4.5%

Results for CC(C)c1ccc(NC(=O)c2ccc3c(c2)CCN3S(=O)(=O)c2ccccc2)cc1 ?
Pf Dd2 growth: 8.91µM*

What do the screens show for `CN(C)c1ccc(C(=O)N2CCCC(COc3ccccc3C(=O)N3CCCC3)C2)cc1` (stereo not drawn)?
Pf Dd2 growth: 6.31µM*

What do the screens show for `CN1C(=O)CC[C@]2(C(=O)N3CCN(c4ccc(F)cc4)CC3)CCCC[C@@H]12`?
Pf Dd2 growth: -2.6%

Results for Cc1ccsc1CN1CCc2n[nH]c(=O)n2CC1 ?
Pf Dd2 growth: inactive

Results for Cc1ccc(C2=Nc3ccccc3N(CC(=O)NCc3ccccc3Cl)C(=O)C2)cc1C ?
Pf Dd2 growth: 11.2µM*

Results for CCC(=O)N1CCc2cc(Br)cc(S(=O)(=O)N3CCN(c4ccccc4)CC3)c21 ?
Pf Dd2 growth: -3.4%

What do the screens show for `COc1ccc(-c2nnc3ccc(N4CCc5ccccc5CC4)nn23)nc1`?
Pf Dd2 growth: inactive

What do the screens show for `Cc1cnc(CC2CCCNC2)n1Cc1ccc(F)cc1` (stereo not drawn)?
Pf Dd2 growth: -26.0%

What do the screens show for `CC(C)Oc1cccc(-c2n[nH]c3c2CC(=O)N(Cc2ccccn2)C3)c1`?
Pf Dd2 growth: -2.0%[44.1 µM]

Results for CC(c1cccs1)N(C)Cc1ccc(C(F)(F)F)cc1 (stereo not drawn) ?
Pf Dd2 growth: -10.5%[44.1 µM]

What do the screens show for `COc1ccc(S(=O)(=O)N2CCN(C(=O)c3cc(-c4ccc(Br)cc4)n[nH]3)CC2)cc1OC`?
Pf Dd2 growth: -17.6%

Results for O=C1NC(=NC2CCCC2)C2(CCN([S+](=O)([O-])c3cccc(C(F)(F)F)c3)CC2)N1c1cc(F)cc(F)c1 ?
Pf Dd2 growth: -7.5%

Results for Cc1cc(C)cc(-n2c(SCC(=O)N3CCCC3)nc3c([nH]c4ccccc43)c2=O)c1 ?
Pf Dd2 growth: 10.2%

How did Cc1noc([C@@H]2C[C@H](NS(=O)(=O)c3cccc4cccnc34)CN2C)n1 do in these assays?
Pf Dd2 growth: -5.1%[44.1 µM]

How did Cc1ccc(-n2c(SCC(N)=O)nc3c([nH]c4ccccc43)c2=O)cc1 do in these assays?
Pf Dd2 growth: inactive

What do the screens show for `COc1ccc2[nH]cc(CCNC(=O)c3cnn(-c4ccccc4Cl)c3C3CCN(C(=O)OC(C)(C)C)CC3)c2c1`?
Pf Dd2 growth: 5.62µM*

How did COCCN1C(=O)c2ccccc2C(C(=O)NCc2ccccc2F)C12CCCCC2 (stereo not drawn) do in these assays?
Pf Dd2 growth: -25.2%

Results for COc1ccc2c(CNC3CCCCCC3)c(C(=O)O)n(Cc3cccc(F)c3)c2c1 ?
Pf Dd2 growth: -7.7%

Results for Cc1ncc2c(n1)C[C@@H]1CC[C@H]2N1C(=O)CC1CCCC1 ?
Pf Dd2 growth: 10.9%

Results for Cc1ccc(-c2ccc3nnc(CNC(=O)c4cnccn4)n3n2)cc1 ?
Pf Dd2 growth: 0.7%

How did CC(=O)N1CC2(CCN(Cc3ncccn3)CC2)CC1C(=O)O (stereo not drawn) do in these assays?
Pf Dd2 growth: 6.3%

How did CC(C)OCCCNC(=O)c1nn(C)c2c1CSc1ccccc1-2 do in these assays?
Pf Dd2 growth: -23.3%

Results for Cc1ccc(NC(=O)Cn2nc(-c3ccc(F)cc3)c3cnc4ccc(C)cc4c32)cc1 ?
Pf Dd2 growth: 46.1%

How did CNC(=O)[C@@H]1CN(C(=O)c2sc(C)nc2C)C[C@H]1c1n[nH]c(C)n1 do in these assays?
Pf Dd2 growth: 24.2%

How did O=C(NCc1cccs1)c1nc(-c2ccc(F)cc2)c2cnccn12 do in these assays?
Pf Dd2 growth: 3.98µM*

How did Cc1cc(C)nc(N2CC3CCC(C2)N3CC(F)(F)F)c1 do in these assays?
Pf Dd2 growth: inactive

What do the screens show for `CCNC(=O)NCCc1ncc(C)n1CC1CC1`?
Pf Dd2 growth: 2.8%

How did COCCCN1CC2(CCC1=O)CCN(Cc1nonc1C)CC2 do in these assays?
Pf Dd2 growth: -1.3%

Results for Cn1cc(CN2CCOC[C@H]2c2ncc(C(C)(C)C)[nH]2)c2ccccc21 ?
Pf Dd2 growth: 10µM*

Results for CC1(C)CC(CC(=O)N2CCN(Cc3ccccc3)CC(O)C2)CC(C)(C)N1 (stereo not drawn) ?
Pf Dd2 growth: -18.6%

What do the screens show for `COc1ccc(C(=O)N2CCC(N3C[C@H](O)C[C@H]3C(=O)NCc3cccnc3)CC2)cn1`?
Pf Dd2 growth: -4.5%

What do the screens show for `COCCNC(=O)[C@@H]1C[C@@H](O)CN1C1CCN(C(=O)c2ccc(C(C)C)cc2)CC1`?
Pf Dd2 growth: -13.9%

Results for O=C(O)c1ccc(CN2CC[C@H](c3nnc(-c4cccnc4)o3)C2)cc1 ?
Pf Dd2 growth: -4.8%[44.1 µM]

How did Cc1ccccc1NC(=O)Cn1c(C)cc2nc3n(c(=O)c21)CCCCC3 do in these assays?
Pf Dd2 growth: -21.8%

What do the screens show for `Clc1ccc(-c2nnc([C@H]3CCN(Cc4c[nH]c5ccccc45)C3)o2)cc1`?
Pf Dd2 growth: -23.5%[44.1 µM]

How did CC1=C[C@@H](CNC(=O)CCC(=O)O)[C@H](C(C)C)C[C@H]1Cc1nc2ccc(F)cc2[nH]1 do in these assays?
Pf Dd2 growth: -17.4%[44.1 µM]

What do the screens show for `C[S+](=O)([O-])N1CC2(CCN(Cc3ccc(Cl)cc3)CC2)Cc2ccccc21`?
Pf Dd2 growth: -29.3%

Compound activity from PubChem.
